Experimental data published in PubChem BioAssay (NCATS).
Results filed as inconclusive are left out. The source made the active and inactive calls. Calls follow the shape of the dose curve; as a rule, active = well fitted curve in the direction sought with a large enough effect; inconclusive = small, poorly fitted or top-dose-only effect, or another doubt; inactive = no such curve, though single readings can be large; an effect the other way counts as inactive or inconclusive. Peptide text beside a SMILES is read from it.

Experiments:
[1] = Quantitative High-Throughput drug screen in 47 multiple myeloma cell lines against the NCATS MIPE library collection: ARD_JJKsccE7 cell viability assay (AID 1918929)
Summary of the method: (§1)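 Viability readout: CellTiter-Glo luminescence following 5 min room-temperature incubation with reagent. Prior exposure: 48 h, 37C, humidified 5% CO2, 500 cells per well.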

[2] = Quantitative High-Throughput drug screen in 47 multiple myeloma cell lines against the NCATS MIPE library collection: Karpas620_DSMZ cell viability assay (AID 1918959); also: nearly all actives have a fitted effect of over 30% in size
Summary of the method: (§2)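 Myeloma cells (500 per well) were exposed to MIPE 4.0 compounds by pin transfer and incubated 48 hours at 37C, 5% CO2. Viability was read as ATP by CellTiter-Glo luminescence, normalised to DMSO (100%) and media-only (0%) wells.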

[3] = Quantitative High-Throughput drug screen in 47 multiple myeloma cell lines against the NCATS MIPE library collection: JIM3_ECACC cell viability assay (AID 1918963; also: nearly all actives have a fitted effect of over 35% in size)
Summary of the method: as §2

[4] = Quantitative High-Throughput drug screen in 47 multiple myeloma cell lines against the NCATS MIPE library collection: JIM1_ECACC cell viability assay (AID 1918964)
Summary of the method: as §1

[5] = Quantitative High-Throughput drug screen in 47 multiple myeloma cell lines against the NCATS MIPE library collection: INA6_PLB cell viability assay (AID 1918965; also: nearly all actives have a fitted effect of over 55% in size)
Summary of the method: (§3)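 CellTiter-Glo ATP luminescence gave viability after 48 h compound treatment at 37C of 500 multiple myeloma cells per well. Normalisation used DMSO-only wells as 100% and media-only wells as 0% viability; primary qHTS of approved and investigational drugs.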

[6] = Quantitative High-Throughput drug screen in 47 multiple myeloma cell lines against the NCATS MIPE library collection: H1112_PLB cell viability assay (AID 1918967; also: nearly all actives have a fitted effect of over 30% in size)
Summary of the method: as §1

[7] = Quantitative High-Throughput drug screen in 47 multiple myeloma cell lines against the NCATS MIPE library collection: Karpas25_ECACC cell viability assay (AID 1918968; also: nearly all actives have a fitted effect of over 35% in size)
Summary of the method: as §1

[8] = Quantitative High-Throughput drug screen in 47 multiple myeloma cell lines against the NCATS MIPE library collection: KMS27_JCRB cell viability assay (AID 1918970); also: nearly all actives have a fitted effect of over 30% in size
Summary of the method: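 Luminescent ATP read-out (CellTiter-Glo, 5 min at room temperature) after 48 h compound exposure of 500 KMS27_JCRB cells per well; DMSO wells define full viability and media-only wells zero.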

[9] = Quantitative High-Throughput drug screen in 47 multiple myeloma cell lines against the NCATS MIPE library collection: KMS12PE_JCRB cell viability assay (AID 1918972); also: nearly all actives have a fitted effect of over 30% in size
Summary of the method: as §3

[10] = Quantitative High-Throughput drug screen in 47 multiple myeloma cell lines against the NCATS MIPE library collection: NCIH929_DSMZ cell viability assay (AID 1918978); also: nearly all actives have a fitted effect of over 35% in size
Summary of the method: (§4)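 ATP-based CellTiter-Glo luminescence after 48 h drug exposure (37 °C, 5% CO2) of 500 myeloma cells per well. DMSO-only wells set 100% viability, media-only wells 0%; MIPE 4.0 library added by pin tool.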

[11] = Quantitative High-Throughput drug screen in 47 multiple myeloma cell lines against the NCATS MIPE library collection: KMM1_JCRB cell viability assay (AID 1918960); also: nearly all actives have a fitted effect of over 30% in size
Summary of the method: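 CellTiter-Glo luminescence after 48 h exposure gives viability, scaled between DMSO-only (100%) and media-only (0%) controls. Library compounds are pinned onto 500 myeloma cells per well, incubated at 37C with 5% CO2.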

[12] = Quantitative High-Throughput drug screen in 47 multiple myeloma cell lines against the NCATS MIPE library collection: KHM11_PLB cell viability assay (AID 1918962); also: nearly all actives have a fitted effect of over 35% in size
Summary of the method: as §2

[13] = Quantitative High-Throughput drug screen in 47 multiple myeloma cell lines against the NCATS MIPE library collection: KMS26_JCRB cell viability assay (AID 1918975); also: nearly all actives have a fitted effect of over 45% in size
Summary of the method: (§5)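 Inhibition of cell viability is measured here. Each line was plated at 500 cells per well, treated with MIPE 4.0 drugs, kept 48 hours at 37C, then assayed for ATP content by CellTiter-Glo luminescence.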

[14] = Quantitative High-Throughput drug screen in 47 multiple myeloma cell lines against the NCATS MIPE library collection: MMM1_PLB cell viability assay (AID 1918976); also: nearly all actives have a fitted effect of over 35% in size
Summary of the method: as §4

[15] = Quantitative High-Throughput drug screen in 47 multiple myeloma cell lines against the NCATS MIPE library collection: KMS12BM_JCRB cell viability assay (AID 1918971); also: nearly all actives have a fitted effect of over 35% in size
Summary of the method: as §5

[16] = Quantitative High-Throughput drug screen in 47 multiple myeloma cell lines against the NCATS MIPE library collection: KMS20_JCRB cell viability assay (AID 1918973); also: nearly all actives have a fitted effect of over 45% in size
Summary of the method: as §1

[17] = Quantitative High-Throughput drug screen in 47 multiple myeloma cell lines against the NCATS MIPE library collection: MOLP8_DSMZ cell viability assay (AID 1918977); also: nearly all actives have a fitted effect of over 45% in size
Summary of the method: as §4

[18] = Quantitative High-Throughput drug screen in 47 multiple myeloma cell lines against the NCATS MIPE library collection: Karpas417_ECACC cell viability assay (AID 1918961); details: Karpas417 myeloma viability, CellTiter-Glo ATP luminescence, 48 h; viability (% of DMSO): at 45.8 µM (top of the series)
Summary of the method: as §3

[19] = Quantitative High-Throughput drug screen in 47 multiple myeloma cell lines against the NCATS MIPE library collection: JJN3_DSMZ cell viability assay (AID 1918966; also: nearly all actives have a fitted effect of over 50% in size)
Summary of the method: as §1

[20] = Quantitative High-Throughput drug screen in 47 multiple myeloma cell lines against the NCATS MIPE library collection: KMS21BM_JCRB cell viability assay (AID 1918974); details: ATP luminescence, 48 h; viability: at 45.8 µM (top of the series) unless noted
Summary of the method: as §1
Potency is read from the fitted curve at half-maximal effect.

## CC(C)c1ccc2oc3nc(N)c(C(=O)O)cc3c(=O)c2c1
[1]
  Potency: inactive
[2]
  Potency: inactive
[3]
  Potency: inactive
[4]
  Potency: inactive
[5]
  Potency: inactive
[6]
  Potency: inactive
[7]
  Potency: inactive
[8]
  Potency: inactive
[9]
  Potency: inactive
[10]
  Potency: inactive

## Cc1cccc(C)c1OCC(=O)N[C@@H](Cc1ccccc1)[C@@H](O)C[C@H](Cc1ccccc1)NC(=O)[C@H](C(C)C)N1CCCNC1=O
[1]
  Potency: 5.9 µM (active)
[11]
  Potency: 6.62 µM (active)
[12]
  Potency: inactive
[3]
  Potency: 20.9 µM (active)
[6]
  Potency: 16.6 µM (active)
[9]
  Potency: 6.62 µM (active)
[13]
  Potency: 18.7 µM (active)
[14]
  Potency: 16.6 µM (active)

## CCCCCCCCOc1ccccc1C(=O)Nc1ccc(C(=O)OCC[N+](C)(CC)CC)cc1
[1]
  Potency: inactive
[2]
  Potency: 5.9 µM (active)
[5]
  Potency: 18.7 µM (active)
[7]
  Potency: 9.35 µM (active)
[8]
  Potency: 6.62 µM (active)
[15]
  Potency: 18.7 µM (active)
[9]
  Potency: 4.69 µM (active)
[16]
  Potency: 16.6 µM (active)
[13]
  Potency: 16.6 µM (active)
[14]
  Potency: 16.6 µM (active)
[17]
  Potency: 20.9 µM (active)
[10]
  Potency: 20.9 µM (active)

## CC1(C)NC(=O)N(c2ccc([N+](=O)[O-])c(C(F)(F)F)c2)C1=O
[1]
  Potency: inactive
[11]
  Potency: inactive
[12]
  Potency: inactive
[4]
  Potency: 0.235 µM (active)
[5]
  Potency: 3.32 µM (active)
[6]
  Potency: 11.8 µM (active)
[8]
  Potency: inactive
[9]
  Potency: inactive
[10]
  Potency: inactive

## CN(C)CCCC1(c2ccc(F)cc2)OCc2cc(C#N)ccc21 (configuration not stated)
[1]
  Potency: inactive
[11]
  Potency: inactive
[12]
  Potency: inactive
[3]
  Potency: inactive
[6]
  Potency: 8.33 µM (active)
[7]
  Potency: inactive
[8]
  Potency: inactive
[9]
  Potency: inactive
[13]
  Potency: inactive

## Cc1nc(-c2ccc(OCC(C)C)c(C#N)c2)sc1C(=O)O
[1]
  Potency: inactive
[11]
  Potency: inactive
[3]
  Potency: inactive
[4]
  Potency: inactive
[6]
  Potency: inactive
[8]
  Potency: inactive
[9]
  Potency: inactive
[16]
  Potency: inactive
[14]
  Potency: 6.62 µM (active)
[17]
  Potency: 2.96 µM (active)
[10]
  Potency: inactive

## S=c1nc[nH]c2nc[nH]c12
[1]
  Potency: 2.35 µM (active)
[11]
  Potency: 4.69 µM (active)
[12]
  Potency: inactive
[3]
  Potency: 16.6 µM (active)
[5]
  Potency: 1.87 µM (active)
[7]
  Potency: 16.6 µM (active)
[8]
  Potency: 7.43 µM (active)
[15]
  Potency: 13.2 µM (active)
[9]
  Potency: 2.35 µM (active)
[13]
  Potency: 5.9 µM (active)
[10]
  Potency: 2.96 µM (active)

## COC(=O)[C@H](Cc1ccccc1)NC(=O)[C@@H](N)CC(=O)O (H-Asp-Phe-OMe)
[1]
  Potency: inactive
[11]
  Potency: inactive
[12]
  Potency: inactive
[3]
  Potency: inactive
[4]
  Potency: inactive
[5]
  Potency: inactive
[6]
  Potency: inactive
[7]
  Potency: inactive
[8]
  Potency: inactive
[15]
  Potency: inactive
[9]
  Potency: inactive
[10]
  Potency: inactive

## CN(C)c1ccc2nc3ccc(=[N+](C)C)cc-3sc2c1
[1]
  Potency: 13.2 µM (active)
[11]
  Potency: 2.35 µM (active)
[18]
  Potency: 6.62 µM (active)
[12]
  Potency: 4.18 µM (active)
[3]
  Potency: 2.35 µM (active)
[4]
  Potency: 9.35 µM (active)
[5]
  Potency: 1.48 µM (active)
[19]
  Potency: 0.662 µM (active)
[6]
  Potency: 8.33 µM (active)
[7]
  Potency: 0.662 µM (active)
[8]
  Potency: 1.32 µM (active)
[15]
  Potency: 4.69 µM (active)
[9]
  Potency: 5.9 µM (active)
[20]
  Potency: 1.48 µM (active)
[13]
  Potency: 1.32 µM (active)
[14]
  Potency: 5.26 µM (active)
[10]
  Potency: 6.62 µM (active)

## N[C@@H](Cc1cc(I)c(Oc2cc(I)c(O)c(I)c2)c(I)c1)C(=O)O
[1]
  Potency: inactive
[11]
  Potency: inactive
[18]
  Potency: inactive
[3]
  Potency: inactive
[4]
  Potency: 0.0053 µM (active)
[6]
  Potency: inactive
[7]
  Potency: inactive
[9]
  Potency: inactive
[14]
  Potency: 2.96 µM (active)
[10]
  Potency: inactive

## Clc1ccc(C(Cn2ccnc2)OCc2ccc(Sc3ccccc3)cc2)c(Cl)c1 (configuration not stated)
[1]
  Potency: 26.4 µM (active)
[2]
  Potency: 18.7 µM (active)
[11]
  Potency: 20.9 µM (active)
[4]
  Potency: 20.9 µM (active)
[5]
  Potency: 26.4 µM (active)
[7]
  Potency: 18.7 µM (active)
[8]
  Potency: 18.7 µM (active)
[15]
  Potency: 26.4 µM (active)
[9]
  Potency: 18.7 µM (active)
[20]
  Potency: 26.4 µM (active)
[14]
  Potency: 23.5 µM (active)

## c1cnc2cc3c(cc2n1)C1CNCC3C1
[1]
  Potency: inactive
[11]
  Potency: inactive
[18]
  Potency: inactive
[12]
  Potency: inactive
[3]
  Potency: inactive
[4]
  Potency: inactive
[5]
  Potency: inactive
[7]
  Potency: inactive
[15]
  Potency: inactive
[9]
  Potency: inactive
[20]
  Potency: inactive
[13]
  Potency: inactive

## Nc1ncn([C@H]2C[C@H](O)[C@@H](CO)O2)c(=O)n1
[1]
  Potency: 0.418 µM (active)
[11]
  Potency: 0.296 µM (active)
[12]
  Potency: inactive
[5]
  Potency: 0.0235 µM (active)
[7]
  Potency: 4.69 µM (active)
[8]
  Potency: inactive
[13]
  Potency: inactive
[17]
  Potency: inactive

## Cc1nc(Nc2ncc(C(=O)Nc3c(C)cccc3Cl)s2)cc(N2CCN(CCO)CC2)n1
[1]
  Potency: 2.35 µM (active)
[2]
  Potency: 16.6 µM (active)
[11]
  Potency: 1.05 µM (active)
[5]
  Potency: 0.0833 µM (active)
[7]
  Potency: 0.332 µM (active)
[8]
  Potency: 10.5 µM (active)
[9]
  Potency: 0.372 µM (active)
[16]
  Potency: 0.332 µM (active)
[20]
  Potency: 0.209 µM (active)

## COC1=C(OC)C(=O)C(CCCCCCCCCCO)=C(C)C1=O
[1]
  Potency: 20.9 µM (active)
[11]
  Potency: 18.7 µM (active)
[12]
  Potency: 26.4 µM (active)
[3]
  Potency: 18.7 µM (active)
[5]
  Potency: 18.7 µM (active)
[7]
  Potency: 13.2 µM (active)
[8]
  Potency: 18.7 µM (active)
[15]
  Potency: 16.6 µM (active)
[9]
  Potency: 18.7 µM (active)
[13]
  Potency: 23.5 µM (active)
[14]
  Potency: 20.9 µM (active)
[10]
  Potency: 23.5 µM (active)

## O=c1cc(N2CCOCC2)oc2c(-c3ccccc3)cccc12
[1]
  Potency: inactive
[2]
  Potency: inactive
[11]
  Potency: inactive
[19]
  Potency: 16.6 µM (active)
[7]
  Potency: 7.43 µM (active)
[8]
  Potency: inactive
[15]
  Potency: 14.8 µM (active)
[9]
  Potency: inactive
[20]
  Potency: inactive
[13]
  Potency: 7.43 µM (active)
[14]
  Potency: 18.7 µM (active)

## O=C(CS(=O)Cc1ccco1)NCC=CCOc1cc(CN2CCCCC2)ccn1 (configuration not stated)
[1]
  Potency: inactive
[11]
  Potency: inactive
[3]
  Potency: inactive
[4]
  Potency: inactive
[6]
  Potency: inactive
[7]
  Potency: 20.9 µM (active)
[8]
  Potency: inactive
[15]
  Potency: inactive
[9]
  Potency: inactive
[16]
  Potency: inactive
